Several values for one entry are separate records, joined by “and”; a condition that tells them apart may be missing. Equal entries are not always repeated. Some compounds were tested as several samples or in several runs, with calls that do not always agree. Activity calls are given as the source filed them. No stated cut-off is given here; in the data, active means inhibition score above about 11; inactive means the rest.
Experiment: S. cerevisiae short- and long-term growth effects – BY4741, OD595, 24 h, dose response (AID 489042)
Conditions: stronger effect = higher value

SMILES | inhibition score
COc1ccc2nc3ccccc3[n+]([O-])c2c1 | 0 (inactive)
c1ccc2[nH]c3cc4ncnc4cc3nc2c1 | 0 (inactive)
CC(C)(C)n1nc(-c2ccc(Cl)cc2)c2c(N)ncnc21 | 21 (active)
Cc1cccc2nc3ccccc3nc12 | 10 (inactive)
COc1ccc2nc3ccccc3nc2c1 | 10 (inactive) and 21 (active)
COc1ccc2nc3ccccc3nc2c1NC(=O)c1ccccc1Cl | 0 (inactive)
CC(=O)[C@@]1(O)CCC2C3CC[C@H]4C[C@@H](O)CC[C@]4(C)C3CC[C@@]21C (some centres undefined) | 0 (inactive)
CN(C)CCNc1ncnc2c1cnn2-c1ccc(Cl)cc1 | 0 (inactive)
COc1ccc2c3c(cccc13)N(C)N=C2C | 10 (inactive)
CC(C)(C)Nc1ncnc2c1cnn2-c1ccccc1 | 10 (inactive)
CCN(CC)c1ccc2nc3ccc(N)cc3[n+](-c3ccccc3)c2c1 | 0 (inactive)
Cc1cc2nc3ccc(N(C)C)cc3nc2cc1N | 0 (inactive)
O=C(CN1CCN(c2ccccn2)CC1)Nc1ccccc1F | 0 (inactive)
c1ccc2nc3ccccc3nc2c1 | 21 (active)
CCN(CC)C(=O)CSc1nnc(-c2cccc(OC)c2)o1 | 0 (inactive)
CCN(CC)C(=O)c1ccc2nc3ccccc3nc2c1 | 0 (inactive)
CCC(=Nc1ccccc1O)C1=C(O)CC(c2ccccc2)CC1=O (centres undefined) | 10 (inactive)
CCn1c2ccccc2c2n[nH]c(=S)nc21 | 0 (inactive)
CC(C)OC(=O)CSc1nnc(-c2ccc(Cl)cc2Cl)o1 | 0 (inactive)
COc1cccc2nc3cc(C)c(C)cc3nc12 | 10 (inactive)
COc1ccc2nc3ccccc3nc2c1N | 10 (inactive)
O=C(Nc1cccc(Cl)c1)Nc1ccc2nccnc2c1 | 0 (inactive)
COc1ccc2c(c1)c1nnc(SC)nc1n2C | 21 (active)
NC(=O)CSc1nnc(-c2ccc([N+](=O)[O-])cc2)o1 | 0 (inactive)
N#CC(c1nc2ccccc2nc1N1CCCC1)S(=O)(=O)c1ccccc1 (centres undefined) | 0 (inactive)
N#CCc1nn(-c2ccccc2)c2ncnc(N)c12 | 0 (inactive)
CCc1nc(NC(C)(C)C)c2cnn(-c3ccccc3)c2n1 | 0 (inactive)
[O-][n+]1c2ccccc2[n+]([O-])c2cc(O)ccc21 | 10 (inactive)
CCCCCNC(=O)C(=O)C1C(=O)Nc2ccccc21 (centres undefined) | 10 (inactive)

— PubChem BioAssay AID489042 (NMMLSC, 2010)
